Source: PubChem
Shown are actives, neighbours in structure and some others; about 1.6% of the full set was active somewhere.
KCNQ2 inh: KCNQ2 (rat) channel inhibition; B-score at 10 µM; AID 2156; CHO-K1 KCNQ2, FluxOR thallium flux, 20 min; hits give low values; 310,000 tested, 1.1% active; O88943;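 active means fluorescence ratio B-score at most minus 3 library SDs, with starting brightness B-score within 2 library SDs, cut at about -5.5 in these data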
Target sequence (O88943 whole entry, looked up): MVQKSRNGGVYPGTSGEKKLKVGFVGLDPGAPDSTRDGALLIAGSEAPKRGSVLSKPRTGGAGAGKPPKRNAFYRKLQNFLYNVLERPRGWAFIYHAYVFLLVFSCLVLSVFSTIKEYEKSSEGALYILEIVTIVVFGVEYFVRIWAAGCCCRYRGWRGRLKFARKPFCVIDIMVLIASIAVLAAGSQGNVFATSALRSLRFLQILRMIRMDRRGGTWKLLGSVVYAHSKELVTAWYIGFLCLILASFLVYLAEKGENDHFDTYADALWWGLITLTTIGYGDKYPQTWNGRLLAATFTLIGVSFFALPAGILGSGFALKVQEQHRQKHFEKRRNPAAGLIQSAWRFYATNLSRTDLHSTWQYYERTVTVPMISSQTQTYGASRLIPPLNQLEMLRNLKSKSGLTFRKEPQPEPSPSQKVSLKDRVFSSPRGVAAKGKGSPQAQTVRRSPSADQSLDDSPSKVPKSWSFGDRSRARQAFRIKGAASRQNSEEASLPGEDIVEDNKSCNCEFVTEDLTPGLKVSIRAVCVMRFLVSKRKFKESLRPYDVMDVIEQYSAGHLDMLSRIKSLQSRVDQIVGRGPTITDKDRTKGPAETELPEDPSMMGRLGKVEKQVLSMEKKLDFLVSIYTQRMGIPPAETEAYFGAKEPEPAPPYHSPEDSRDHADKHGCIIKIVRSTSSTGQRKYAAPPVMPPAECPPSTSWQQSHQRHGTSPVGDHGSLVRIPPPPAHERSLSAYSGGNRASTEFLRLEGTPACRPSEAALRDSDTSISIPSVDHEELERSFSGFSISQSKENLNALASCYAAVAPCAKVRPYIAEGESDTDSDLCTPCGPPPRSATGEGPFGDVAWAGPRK
KCNQ2 enhance: KCNQ2 (rat) channel potentiation. O88943. AID 2239. CHO-K1 KCNQ2, FluxOR thallium flux fluorescence; hits give high values. 310,000 tested, 0.54% active. B-score at 10 µM;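 active means fluorescence ratio B-score at least 3 SD of library B-scores, with initial fluorescence B-score within 3 of them, cut at about 5.3 in these data; same plate scores as AID 2156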;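 further: B-score of peak minus minimum over baseline fluorescence ratio after K+ and Tl+ stimulus; positive B-score means potentiation of KCNQ2 with more thallium influx and brighter signal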
The depositor's hits bear a star; i = inactive; . = no result given.

SMILES | KCNQ2 inh | KCNQ2 enhance
COc1ccc2sc(N3C(=O)CC(Cc4cccc(C)c4)C3=O)nc2c1 (configuration not stated) | i | .
O=C(N/N=C/c1ccco1)C1CC1 | i | 1.2
O=C(c1ccccc1)N1CCN(c2ccc(Cl)cc2)CC1 | i | .
CC(C)c1ccc(O)c(NC(=S)NC(=O)CCc2ccccc2)c1 | i | .
O=C(NCC1CCCN(Cc2ccc3nonc3c2)C1)c1cccc(C(F)(F)F)c1 (configuration not stated) | -5.7* | -5.7
O=C(/C=C/c1ccccc1)N1CCC(Cc2ccccc2)CC1 | i | .
Fc1ccc(COc2ccc(Br)cc2CNCC2CCCO2)cc1 (configuration not stated) | i | .
O=C(CSc1nnc(-c2ccc(Cl)cc2)n1Cc1ccco1)NCc1ccc2c(c1)OCO2 | -5.9* | -5.9
O=C(COc1ccc2c3c(c(=O)oc2c1)CCC3)NC1CCN(Cc2ccccc2)CC1 | i | .
c1ccc2c(c1)Sc1ccccc1-n1cnnc1-2 | i | .
CCCN(/C=N/c1sc2c(c1C#N)CCCCC2)CCC | -7.9* | -7.9
CCOC(=O)N1CCC(NC(=O)c2ccccc2C(=O)O)CC1 | i | 0.54
Cc1ccc(S(=O)(=O)N[C@H](C(=O)OCC(=O)N2N=C(c3ccc(Cl)cc3)CC2c2ccco2)C(C)C)cc1 (some centres not stated) | -6.1* | -6.1
Cc1cc(C)n(-c2nc3sc4c(c3c(=O)[nH]2)CCCC4)n1 | i | 18*
CCc1nc2ccccc2c(C(=O)OCCN2C(=O)c3ccccc3C2=O)c1C | -9.6* | -9.6
O=C(c1cc(-c2ccc(Br)cc2)nc2ccccc12)N1CCC1 | -6.4* | -6.4
CCCSc1ccc([C@H]2N[C@@](C)(C(=O)OC)[C@H]3C(=O)N(C)C(=O)[C@@H]23)cc1 | i | 0.04
NC(=O)C1=C[C@@H](c2ccc(Br)cc2)C[C@@H](OCc2ccc(CO)cc2)O1 | i | .
COc1cc2c(cc1NC(=O)Cc1ccc(C)cc1)oc1ccccc12 | i | .
C/C(=N\Nc1ccccc1C)c1cccnc1 | i | 0.02
Cc1cccc(CN2CCN(C(c3ccccc3)c3ccc(Cl)cc3)CC2)c1 (configuration not stated) | -5.9* | -5.9
CCOc1ccc(N(Cc2ccc(OC)c(OC)c2)C(=O)c2ccco2)cc1 | i | .
CC(C)(C)c1ccc(OCCCCCCN2CCNCC2)cc1 | i | .
C[C@H]1[C@H](C)CC[C@]2(C)CC[C@]3(C)C(=CC[C@@H]4[C@@]5(C)CC[C@@H](O)[C@](C)(C(=O)O)[C@@H]5CC[C@]43C)[C@H]12 | -9.2* | -9.2
CCOC(=O)C(Cc1ccccc1)C(=O)Nc1cccc2ccccc12 (configuration not stated) | -5.8* | -5.8
SMILES | KCNQ2 inh | KCNQ2 enhance
CC(C)(C)C1CCC(=O)N(CCSc2ccccc2)CC1 (configuration not stated) | i | .
Cc1ccc(CNCC(O)(c2ccccc2)c2ccc(F)cc2)cc1 (configuration not stated) | i | .
COc1ccc2c(C)c(C(=O)N3CCN(Cc4ccccc4)CC3)oc2c1 | -6.2* | -6.2
O=C(OCC(=O)N1CCCC1=O)c1cccc(S(=O)(=O)N2CCOCC2)c1 | i | 0.9
C/C(CC(=O)Nc1ccc2c(c1)OCCO2)=N\NC(=O)c1cccc(O)c1 | i | 0.85
COc1cccc(-c2nn(-c3ccc(C)cc3)cc2C(=O)N2CCc3cc(OC)c(OC)cc3C2)c1 | -6.2* | -6.2
Cc1ccc(-c2nc3ccccc3c(C(=O)NCc3cccs3)c2C)cc1 | -6.6* | -6.6
COc1ccc(C(=O)NNC(=O)C(=O)Nc2ccc(C)c(Cl)c2)cc1 | i | 3.6
Cc1nn(-c2ccccc2)c(Cl)c1C(=O)Nc1nnc(C2CCCCC2)s1 | i | 0.84
Cc1ccc(C(C)C)cc1OCCOCCN1CCCC1 | i | 0.65
O=C(Nc1ccccc1)N1N=C(c2cccs2)CC1c1cccs1 (configuration not stated) | i | .
Cc1ccc(NC(=O)C(c2ccccc2)C2CCCC2)cc1 (configuration not stated) | i | .
Cc1ccc(-c2nn(-c3ccccn3)c(=O)c3ccccc23)cc1C | i | .
O=C(c1cc(C(=O)NCCc2ccccc2)c(=O)n(CCc2ccccc2)c1)c1cc(Cl)ccc1O | -6.4* | -6.4
Cc1cccc(C(=O)c2cnc3ccccc3c2-c2ccccc2)c1 | -6.4* | -6.4
O=c1c2c(-c3cccs3)csc2ncn1/N=C/c1ccccn1 | i | .
C=C[C@@]1(C)CC(=O)[C@]2(O)[C@@]3(C)[C@@H](O)CCC(C)(C)[C@@H]3[C@H](OC(C)=O)[C@H](O)[C@@]2(C)O1 | i | 5.1
COC(CNc1ncnc2c1cnn2C)OC | i | 0.15
CCN1CCN(c2ccc(S(=O)(=O)N3CCOCC3)cc2NC(=O)/C=C/c2ccc(OC)cc2OC)CC1 | i | 0.2
Cc1ccc(NC(=O)C2CCCN2C(=O)OCc2ccccc2)c(C)c1 (configuration not stated) | i | .
CCOC(=O)c1cc2c(=O)c3ccccc3oc2nc1C | i | 0.29
Cc1ccc2oc(C(=O)N3CCN(c4cccc(C)n4)CC3)c(C)c2c1 | -8.1* | -8.1
CCN(CC)c1ccc(/C=C2\CCC(/C=C(\C#N)C(=O)Nc3ccccc3F)=C2N2CCOCC2)cc1 | i | .
COc1ccc(S(=O)(=O)N(C)CC(=O)Nc2ccc3c(c2)OCO3)cc1OC | i | 1.5
O=C(C/C=N/OCc1c(Cl)cccc1Cl)c1cnc(-c2ccccc2)s1 | i | .
